Screens as filed in PubChem BioAssay.
This is a sample that favours compounds with a hit; in the whole collection about 0.92% have one here.
GALK inh – qHTS Assay for Inhibitors of Human Galactokinase (GALK); 270,000 compounds, 0.007% hits; Purified GALK, Kinase-Glo residual ATP luminescence; P51570; Potency, µM (top dose mostly 57.5 µM), for inactives: at the top dose activity change, negative = inhibition, hits mostly inhibitors; AID 1868, 2009; also: potency is read from the fitted curve at half-maximal effect; % is scaled to controls: 0 for no effect and ±100 for the full control effect
Target sequence (P51570 whole entry, looked up): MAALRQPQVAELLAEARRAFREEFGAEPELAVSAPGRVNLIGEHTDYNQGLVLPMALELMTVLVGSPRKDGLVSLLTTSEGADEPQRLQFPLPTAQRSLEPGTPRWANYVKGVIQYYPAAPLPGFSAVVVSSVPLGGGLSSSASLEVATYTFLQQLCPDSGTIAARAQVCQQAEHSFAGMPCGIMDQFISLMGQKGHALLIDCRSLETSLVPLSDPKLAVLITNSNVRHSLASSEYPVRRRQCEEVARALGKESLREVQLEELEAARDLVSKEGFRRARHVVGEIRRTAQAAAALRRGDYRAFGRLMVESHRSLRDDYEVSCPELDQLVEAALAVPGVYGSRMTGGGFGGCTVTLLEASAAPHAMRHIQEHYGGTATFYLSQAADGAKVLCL
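Compounds were pin-transferred into ATP buffer (35 uM final), then GALK plus galactose (5 nM, 100 uM final) was added. After 1 h at room temperature, Kinase-Glo Plus was added and luminescence read after 10 min.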
RXFP1 ag – qHTS Assay for Agonists of the Relaxin Receptor RXFP1; Relaxin receptor 1 (Homo sapiens), Q9HBX9; HEK293T-RXFP1 cAMP TR-FRET, 30 min; response scale: percent of porcine relaxin response, buffer zero; Potency, µM (titrated, usually from 57.5 µM), inactives show top-dose activation, actives largely listed as activators; 370,000 compounds, 0.3% hits; also: potency is read from the fitted curve at half-maximal effect; % is scaled to controls: 0 for no effect and ±100 for the full control effect; nearly all actives have a fitted effect of over 60% in size
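HEK293T cells stably expressing RXFP1 were pretreated with the PDE4 inhibitor Ro 20174, exposed to compounds for 30 min at 37C, lysed, and cAMP was read by TR-FRET. Data normalized to buffer (basal) and 29 nM porcine relaxin (100%).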
Luc counter – Counterscreen for Luciferase (Kinase-Glo TM) Inhibition; Luciferin 4-monooxygenase (Photuris pensylvanica), Q27757; Kinase-Glo luciferase, ATP luminescence, 8 min; Potency, µM (series often up to 38.3 µM), inactives show top-dose activity change, negative = inhibition, hits mostly inhibitors; 200,000 compounds, 0.28% hits; also: potency is read from the fitted curve at half-maximal effect; % is scaled to controls: 0 for no effect and ±100 for the full control effect; nearly all actives have a fitted effect of over 60% in size
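Substrate mix (final 50 mM imidazole pH 7.2, 50 mM KCl, 7 mM MgCl2, 10 uM ATP, 0.01% Tween 20, 0.05% BSA) plus pin-tool compound, then Kinase-Glo detection mix; 8 min ambient, luminescence read.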
RXFP1 antag – qHTS Assay for Antagonists of the Relaxin Receptor RXFP1. Relaxin receptor 1 (Homo sapiens), Q9HBX9. HEK293-RXFP1, relaxin-stimulated cAMP HTRF, 30 min; hits give low values. activity change, negative = inhibition, % at 57.5 µM. 350,000 compounds, 0.59% hits;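 active = activity change of -60% or lower, but not beyond a set lower limit; inconclusive = change between -60% and -40%, or beyond the set limit; inactive = change above -40%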; also: % is scaled to controls: 0 for no effect and ±100 for the full control effect
miR-21 reporter – qHTS Assay for Modulators of miRNAs and/orActivators of miR-21. HeLa miR-21 FLuc reporter, luciferase, 48 h. Potency, µM (top dose mostly 38.3 µM), for the others: top-dose activity change, positive = activation, most hits filed as activators. 340,000 tested, under 10 active;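 also: % of control where 0% means no effect; miR-21 action dims this reporter so a rising signal means less miR-21 action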
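Luminescence from a firefly luciferase reporter carrying a miR-21 binding site downstream, stably expressed under a CMV promoter in HeLa cells that make miR-21 endogenously, reports miRNA modulation after 48 h compound exposure up to approximately 40uM final.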
PKM2 act – qHTS Assay for Activators of Human Muscle isoform 2 Pyruvate Kinase | Pyruvate kinase PKM (Homo sapiens), P14618 | purified PKM2, Kinase-Glo ATP luminescence, activation; response scale: 0% is enzyme alone, no compound | Potency, µM (titrated, usually from 57.5 µM), for inactives: at the highest dose activation, usual class: activators | 260,000 compounds, 0.34% hits | AID 1631, 2009; also: potency is read from the fitted curve at half-maximal effect; % is scaled to controls: 0 for no effect and ±100 for the full control effect; nearly all actives have a fitted effect of over 55% in size
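Purified hPK-M2 (>95% pure) converted ADP (0.1 mM final) to ATP with 0.5 mM PEP in 50 mM imidazole pH7.2, KCl, MgCl2, Tween 20, BSA; 1 h at room temperature. ATP detected by Kinase-Glo luminescence.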
The depositor's hits bear a star; ? = inconclusive; . = no result shown; [ ] = dose if it differs, or a comment. Unless noted, calls follow the shape of the dose curve; as a rule, active = well fitted curve in the direction sought with a large enough effect; inconclusive = small, poorly fitted or top-dose-only effect, or another doubt; inactive = no such curve, though single readings can be large; an effect the other way counts as inactive or inconclusive.

SMILES	GALK inh	RXFP1 ag	Luc counter	RXFP1 antag	miR-21 reporter	PKM2 act
Cc1ccc(S(=O)(=O)NCc2ccccc2)cc1C(=O)N1CCN(S(=O)(=O)c2ccccc2)CC1	.	-1.7%	.	-6.6	.	.
CC(C)(C)c1nnc(NS(=O)(=O)c2ccc(F)cc2)s1	.	.	.	9.4	.	.
Cn1nccc1C(=O)NCc1ccc2c(c1)CCN2C(=O)c1ccc(F)cc1	.	2.7%	.	-73.4*	28.7%	.
COc1cccc(C(=O)Oc2ccc(/C=N/NC(=O)c3ccncc3)cc2OC)c1	3.4%	-1.5%	.	-9.9	3.0%	.
COc1ccc([C@@H]2[C@@H](O)[C@H](O)[C@@H](C)N2C)cc1OC	.	.	-0.5%	.	.	.
CN(C)CCCN1c2ccccc2Sc2ccc3ccccc3c21	.	.	-0.4%[7.66 µM]	-62.6*	.	.
Cc1csc(SCC(=O)Nc2ccc(S(=O)(=O)N3CCCC3)cc2)n1	-1.1%	-0.4%	2.2%	-25.2	-9.3%	20µM*
O=C(/C=C/Nc1ccccc1)c1ccccc1	6.4%	2.1%	7.08µM*	3.0	-42.6%	3.9%
Cc1cc(-c2ccc(C)c(S(=O)(=O)Nc3cccc(C)n3)c2)on1	.	3.3%	.	-11.8	-5.2%	.
CCOC(=O)CN1C(=O)N[C@@H](c2cccc(C(F)(F)F)c2)[C@H](C(=O)OC)[C@H]1C	.	.	-2.6%[7.66 µM]	.	.	-8.1%[11.5 µM]
COC(=O)[C@@]1(Cc2ccccc2)C=C[C@@H](C)N1C(=O)c1ccccc1	.	.	-6.8%	.	.	3.2%
Cc1ccc(-c2cc(C(=O)N(C)Cc3cnn(C)c3C)c3cc(Br)ccc3n2)cc1	-4.5%	21.3%	1.3%	4.9	14.4%	5.4%
O=C(N/N=C/C(Br)=C/c1ccccc1)c1cc(-c2ccco2)[nH]n1	2.2%	-0.3%	1.3%	-80.6*	8.8%	15.3%
CC(=O)Nc1ccc(C(=O)NC2CCSc3ccccc32)cc1 (stereo not drawn)	-1.4%	0.5%	.	5.9	-16.6%	-1.3%
CCCCC[C@H](O)/C=C/C=C/C=C/[C@H](O)C/C=C\CCCC(=O)O	.	.	2.0%	.	.	.
O=C(c1ccc(Cl)c([N+](=O)[O-])c1)N1CCN(S(=O)(=O)c2ccc(Cl)cc2)CC1	.	-0.9%	.	0.7	.	.
COc1cc(C(=O)Nc2ccc3oc(-c4cccnc4)nc3c2)cc(OC)c1OC	1.1%	-1.9%	-3.0%	-11.3	1.4%	.
CCCn1c(N)c(C(=O)CSc2nc(C)cs2)c(=O)n(C)c1=O	-2.1%	0.0%	-2.4%	8.9	16.3%	15.8µM*
O=C1CCCC2=C1C1(CCCCC1)N=C(Nc1nc3ccccc3o1)N2	22.4µM*	-1.8%	3.3%	5.9	-5.5%	2.1%
CCC(Oc1ccc(F)cc1)C(=O)Nc1nc(-c2ccc(F)cc2)ns1 (stereo not drawn)	.	1.4%	.	-87.3*	?	.
CC(C)(C)C(=O)NCCc1nc2ccccc2n1CCCCOc1ccc(Cl)cc1	.	-1.0%	.	-84.9*	?	.
O=C(NC1CCN(Cc2ccccc2)CC1)c1ccccc1OCc1ccccc1	-1.1%	1.6%	.	-4.2	2.9%	.
CN1CCN(C(=O)c2ccc(-n3c(=O)c(=O)[nH]c4ccccc43)cc2)CC1	.	.	-3.3%	.	.	.
COc1cc(NC(=O)C(CCSC)NS(=O)(=O)c2ccc3c(c2)oc(=O)n3C)cc(OC)c1 (stereo not drawn)	.	-1.2%	.	-10.7	3.4%	.
CCc1nn2c(=O)cc(COC(=O)c3cccc(NC(=O)c4cccs4)c3)nc2s1	.	2.0%	.	12.0	-9.0%	.
CCc1ccc(C(O)(C(C)C)C(CN2CCOCC2)c2ccccc2)cc1 (stereo not drawn)	.	-0.8%	.	-78.1*	21.3%	.
Cc1cccc(CNC(=O)C2CCN(c3nc4ccc(Cl)cc4[nH]3)CC2)c1	.	4.8%	.	-72.1*	7.2%	.
